PubChem BioAssay (EPA / NIEHS)
Some compounds were tested as several samples or in several runs, with calls that do not always agree. Calls of active or inactive are those of the source. Rule for the calls: active = hit-call score of the fitted dose curve at least 0.9, where 1 is the maximum; inactive = score below 0.9.

What was measured:
[1] = ATG_GLI_CIS: Attagene CIS-FACTORIAL HepG2 Assay for human Zinc Finger Protein GLI1 (AID 2282945); conditions: HepG2, Attagene cis-factorial reporter mRNA, GLI element; actives raise or lower the signal
Procedure, shortened: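 HepG2 cells transiently transfected with cis-promoter multiplexed reporter units report endogenous transcription factor activity. After 24 h chemical exposure, reporter mRNA was quantified by RT-PCR, 6-FAM labelling, HpaI digestion and capillary electrophoresis, with bidirectional fitting against DMSO.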

[2] = target: Bile acid receptor (Homo sapiens) (UniProt Q96RI1); test: ATG_IR1_CIS: Attagene CIS-FACTORIAL HepG2 Assay for human Nuclear Receptor Subfamily 1 Group H Member 4 (NR1H4), IR1 submotif (AID 2282946); conditions: IR1 reporter transcription, actives raise or lower the signal
Sequence of Bile acid receptor (Homo sapiens) (Q96RI1 whole entry, looked up): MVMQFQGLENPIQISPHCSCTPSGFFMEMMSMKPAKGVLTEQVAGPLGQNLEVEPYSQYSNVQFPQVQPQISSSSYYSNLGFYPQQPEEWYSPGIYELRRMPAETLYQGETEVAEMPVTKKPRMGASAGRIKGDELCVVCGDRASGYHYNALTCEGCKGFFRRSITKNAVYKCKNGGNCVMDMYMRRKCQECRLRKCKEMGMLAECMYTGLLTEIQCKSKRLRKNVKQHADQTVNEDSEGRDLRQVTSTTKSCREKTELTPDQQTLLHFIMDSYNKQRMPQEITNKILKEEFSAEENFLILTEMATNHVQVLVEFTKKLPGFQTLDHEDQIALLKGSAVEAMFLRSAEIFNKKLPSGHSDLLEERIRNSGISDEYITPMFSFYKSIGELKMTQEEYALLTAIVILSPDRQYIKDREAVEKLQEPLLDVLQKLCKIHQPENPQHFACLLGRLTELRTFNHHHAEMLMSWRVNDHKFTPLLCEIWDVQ
Procedure, shortened: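 Readout: reporter transcript levels by RT-PCR with fluorescent capillary electrophoresis, from HepG2 cells transiently transfected with multiplexed cis-regulated reporters and dosed 24 h. Gain- or loss-of-signal fitted versus DMSO negative control.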

[3] = ATG_GRE_CIS: Attagene CIS-FACTORIAL HepG2 Assay for human Glucocorticoid Response Elements (GRE) (AID 2282947); conditions: HepG2 GRE cis-reporter, Attagene multiplex mRNA; actives raise or lower the signal
Procedure, shortened: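 Cells (HepG2) bearing transfected cis-promoter reporter transcription units were treated with chemical for 24 hours. Reporter mRNA was measured via RT-PCR with capillary electrophoresis, and activity was fitted in both directions relative to DMSO.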

[4] = ATG_ISRE_CIS: Attagene CIS-FACTORIAL HepG2 Assay for human Interferon Regulatory Factor 1 (IRF1) binding to an Interferon-Stimulated Response Element (ISRE) (AID 2282948); conditions: HepG2 ISRE cis-reporter (Attagene), mRNA transcription readout; actives raise or lower the signal
Procedure, shortened: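 Multiplexed mRNA reporter readout in human liver HepG2 cells: cis-element-driven reporters transfected, compound added for 24 h, transcripts amplified, fluorescently labelled and sized by capillary electrophoresis; curve fitting bidirectional against DMSO.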

[5] = ATG_M_32_CIS: Attagene CIS-FACTORIAL HepG2 Assay for M32 Transcription Factor (Internal Marker) (AID 2282949); conditions: HepG2 Attagene cis-factorial M32 reporter, mRNA; actives raise or lower the signal;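 note: background control marker of the multiplexed CIS panel rather than a real target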
Procedure, shortened: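 HepG2 transfectants (cis-regulated reporter transcription units) dosed 24 h. Reporter mRNA by RT-PCR plus CE, analysed as gain or loss relative to DMSO.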

[6] = ATG_M_06_CIS: Attagene CIS-FACTORIAL HepG2 Assay for M06 Transcription Factor (Internal Marker) (AID 2282950); conditions: HepG2 Attagene CIS-FACTORIAL M06 internal marker reporter; actives raise or lower the signal
Procedure, shortened: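 HepG2 cells transiently transfected with cis-regulated multiple reporter transcription units were exposed to chemical for 24 h; reporter mRNA was quantified by RT-PCR, 6-FAM primer labelling, HpaI digestion and capillary electrophoresis, fitted bidirectionally against DMSO.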

[7] = target: Hypoxia-inducible factor 1-alpha (Homo sapiens) (UniProt Q16665); test: ATG_HIF1a_CIS: Attagene CIS-FACTORIAL HepG2 Assay for human Hypoxia Inducible Factor 1 (HIF1A) (AID 2282951); conditions: HepG2 Attagene cis-factorial HIF1a reporter transcription; actives raise or lower the signal
Sequence of Hypoxia-inducible factor 1-alpha (Homo sapiens) (Q16665 whole entry, looked up): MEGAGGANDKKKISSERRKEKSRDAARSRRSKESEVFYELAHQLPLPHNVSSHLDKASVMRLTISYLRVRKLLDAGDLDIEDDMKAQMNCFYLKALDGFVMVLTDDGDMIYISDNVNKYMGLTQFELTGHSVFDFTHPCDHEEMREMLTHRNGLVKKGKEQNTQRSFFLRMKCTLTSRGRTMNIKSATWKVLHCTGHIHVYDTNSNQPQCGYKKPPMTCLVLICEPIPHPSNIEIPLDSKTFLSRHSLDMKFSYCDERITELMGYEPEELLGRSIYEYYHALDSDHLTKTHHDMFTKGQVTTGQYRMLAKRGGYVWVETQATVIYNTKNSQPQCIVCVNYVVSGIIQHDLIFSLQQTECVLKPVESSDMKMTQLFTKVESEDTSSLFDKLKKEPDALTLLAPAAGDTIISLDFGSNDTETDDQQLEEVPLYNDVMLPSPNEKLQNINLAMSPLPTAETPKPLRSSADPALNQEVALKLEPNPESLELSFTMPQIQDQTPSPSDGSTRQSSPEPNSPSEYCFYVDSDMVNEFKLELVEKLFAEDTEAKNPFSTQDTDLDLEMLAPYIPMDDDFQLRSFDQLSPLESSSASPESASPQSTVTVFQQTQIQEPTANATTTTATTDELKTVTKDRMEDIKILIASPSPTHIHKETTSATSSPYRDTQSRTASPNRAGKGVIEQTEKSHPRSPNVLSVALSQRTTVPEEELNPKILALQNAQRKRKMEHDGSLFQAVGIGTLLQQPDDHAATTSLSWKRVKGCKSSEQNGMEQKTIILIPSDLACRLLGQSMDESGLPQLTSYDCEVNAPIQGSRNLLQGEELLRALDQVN
Procedure, shortened: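 Endogenous-TF cis reporter readout, human HepG2 cells, 24 h incubation; mRNA detected via RT-PCR and capillary electrophoresis fluorescence; DMSO-normalised bidirectional fitting.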

[8] = target: Heat shock factor protein 1 (Homo sapiens) (UniProt Q00613); test: ATG_HSE_CIS: Attagene CIS-FACTORIAL HepG2 Assay for human Heat Shock Transcription Factor 1 (HSE) (AID 2282953); conditions: HepG2 HSE cis-reporter, Attagene RNA transcription; actives raise or lower the signal
Sequence of Heat shock factor protein 1 (Homo sapiens) (Q00613 whole entry, looked up): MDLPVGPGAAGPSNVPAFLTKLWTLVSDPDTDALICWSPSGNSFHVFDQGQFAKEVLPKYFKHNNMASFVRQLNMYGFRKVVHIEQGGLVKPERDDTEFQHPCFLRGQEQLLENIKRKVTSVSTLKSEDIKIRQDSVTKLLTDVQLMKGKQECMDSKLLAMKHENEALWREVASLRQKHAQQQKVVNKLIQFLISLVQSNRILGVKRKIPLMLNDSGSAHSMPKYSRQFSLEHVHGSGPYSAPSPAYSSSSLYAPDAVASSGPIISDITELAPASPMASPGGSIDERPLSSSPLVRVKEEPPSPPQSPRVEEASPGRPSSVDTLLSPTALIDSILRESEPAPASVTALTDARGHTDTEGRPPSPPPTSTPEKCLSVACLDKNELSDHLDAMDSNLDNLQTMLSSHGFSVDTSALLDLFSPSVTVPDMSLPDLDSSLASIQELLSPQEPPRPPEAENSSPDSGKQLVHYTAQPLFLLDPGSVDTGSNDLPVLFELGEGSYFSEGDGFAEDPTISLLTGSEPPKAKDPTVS
Procedure, shortened: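 HepG2 cells transiently transfected with multiple reporter transcription units under cis-regulatory promoter control, measuring endogenous transcription factor activity. After 24 h chemical exposure, reporter mRNA quantified by RT-PCR, fluorescent labelling, HpaI digestion and capillary electrophoresis; bidirectional fit versus DMSO.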

[9] = ATG_MRE_CIS: Attagene CIS-FACTORIAL HepG2 Assay for human Metal Responsive Element (MRE) (AID 2282954); conditions: HepG2 MRE cis-reporter transcription, Attagene multiplex; actives raise or lower the signal
Procedure, shortened: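 Cells were transfected with cis-promoter reporter transcription units, then dosed for 24 h. RNA was reverse-transcribed, amplified, fluorescently labelled and resolved by capillary electrophoresis, and activity was fitted in both directions relative to DMSO.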

[10] = ATG_PBREM_CIS: Attagene CIS-FACTORIAL HepG2 Assay for human Phenobarbital-responsive Enhancer Module (PBREM) (AID 2282955); conditions: HepG2 PBREM cis-reporter, Attagene multiplexed transcription; actives raise or lower the signal
Procedure, shortened: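 Readout: reporter mRNA, fluorescent RT-PCR fragments separated by capillary electrophoresis. System: HepG2 transiently transfected with cis-regulated reporter units. Exposure: 24 h. Analysis: bidirectional, DMSO baseline.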

[11] = target: Paired box protein Pax-6 (Homo sapiens) (UniProt P26367); test: ATG_Pax6_CIS: Attagene CIS-FACTORIAL HepG2 Assay for human Paired Box 6 (PAX6) (AID 2282956); conditions: HepG2 CIS-FACTORIAL PAX6 reporter transcription, RNA readout; actives raise or lower the signal
Sequence of Paired box protein Pax-6 (Homo sapiens) (P26367 whole entry, looked up): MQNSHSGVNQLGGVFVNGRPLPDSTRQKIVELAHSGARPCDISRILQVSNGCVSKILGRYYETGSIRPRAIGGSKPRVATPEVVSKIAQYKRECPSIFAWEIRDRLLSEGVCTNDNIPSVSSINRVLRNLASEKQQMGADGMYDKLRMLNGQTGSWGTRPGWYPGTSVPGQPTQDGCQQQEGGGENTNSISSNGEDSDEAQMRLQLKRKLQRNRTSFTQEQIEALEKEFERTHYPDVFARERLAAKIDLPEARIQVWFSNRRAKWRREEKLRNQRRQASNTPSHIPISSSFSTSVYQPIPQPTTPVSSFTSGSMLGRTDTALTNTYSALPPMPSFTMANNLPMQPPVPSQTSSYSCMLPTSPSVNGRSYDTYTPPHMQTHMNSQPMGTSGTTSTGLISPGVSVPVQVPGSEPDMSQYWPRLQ
Procedure, shortened: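 Fluorescent RT-PCR products separated by capillary electrophoresis report PAX6-linked promoter mRNA in HepG2 cells 24 h post-dose. Curves fitted bidirectionally, DMSO as negative control.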

[12] = ATG_PXRE_CIS: Attagene CIS-FACTORIAL HepG2 Assay for human Pregnane X Receptor Element (PXRE) (AID 2282957); conditions: HepG2 Attagene CIS-FACTORIAL PXRE reporter, mRNA; actives raise or lower the signal
Procedure, shortened: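 Reporter transcripts under endogenous PXR-responsive cis-regulation quantified from total RNA of transfected HepG2 cells 24 h post-dosing, via RT-PCR with fluorescent primer extension and capillary electrophoresis. Gain or loss of signal fitted against DMSO baseline.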

[13] = ATG_RORE_CIS: Attagene CIS-FACTORIAL HepG2 Assay for human RAR-related Orphan Receptor Element (RORE) (AID 2282959); conditions: HepG2 Attagene cis-factorial RORE reporter, mRNA; actives raise or lower the signal
Procedure, shortened: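 Measured here: transcript induction of a cis-regulated reporter in HepG2 cells transiently transfected via FuGene 6. After 24 h, RNA was processed by RT-PCR and fluorescent capillary electrophoresis; DMSO defined baseline activity.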

[14] = ATG_Sox_CIS: Attagene CIS-FACTORIAL HepG2 Assay for human SRY-box transcription factor (SOX) (AID 2282960); conditions: HepG2 Attagene cis-factorial SOX reporter, mRNA; actives raise or lower the signal
Procedure, shortened: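 Using transiently transfected HepG2 cells, reporter transcription driven by cis elements was assessed 24 h after dosing. Signal was fluorescence of capillary-separated RT-PCR products, with DMSO defining baseline activity.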

[15] = target: Transcription factor Sp1 (Homo sapiens) (UniProt P08047); test: ATG_Sp1_CIS: Attagene CIS-FACTORIAL HepG2 Assay for human Specificity Protein 1 (Sp1) (AID 2282961); conditions: HepG2 Sp1 cis-reporter transcription, actives raise or lower the signal
Sequence of Transcription factor Sp1 (Homo sapiens) (P08047 whole entry, looked up): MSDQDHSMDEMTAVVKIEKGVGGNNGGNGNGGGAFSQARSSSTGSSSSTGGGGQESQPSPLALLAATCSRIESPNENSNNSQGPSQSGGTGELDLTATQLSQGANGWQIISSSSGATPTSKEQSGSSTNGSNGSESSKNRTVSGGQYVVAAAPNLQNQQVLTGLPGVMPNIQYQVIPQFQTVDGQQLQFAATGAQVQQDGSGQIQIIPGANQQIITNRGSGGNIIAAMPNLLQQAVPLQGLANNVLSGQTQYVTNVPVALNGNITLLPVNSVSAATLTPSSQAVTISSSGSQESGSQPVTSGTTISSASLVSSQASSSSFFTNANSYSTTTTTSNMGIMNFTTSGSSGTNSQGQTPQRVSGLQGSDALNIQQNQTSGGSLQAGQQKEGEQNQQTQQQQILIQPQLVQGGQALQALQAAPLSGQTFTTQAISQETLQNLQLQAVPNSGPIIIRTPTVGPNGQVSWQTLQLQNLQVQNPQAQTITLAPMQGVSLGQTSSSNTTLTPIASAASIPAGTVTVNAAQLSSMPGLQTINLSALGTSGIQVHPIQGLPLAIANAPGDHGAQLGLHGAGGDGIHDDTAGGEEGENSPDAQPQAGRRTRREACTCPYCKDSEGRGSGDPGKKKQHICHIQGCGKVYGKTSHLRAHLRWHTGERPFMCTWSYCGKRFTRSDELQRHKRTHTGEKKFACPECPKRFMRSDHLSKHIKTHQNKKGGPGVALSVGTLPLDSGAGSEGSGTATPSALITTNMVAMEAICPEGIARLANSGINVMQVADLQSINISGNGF
Procedure, shortened: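 After transient transfection of HepG2 cells with cis-promoter reporter units and 24 h chemical treatment, reporter transcripts were quantified by RT-PCR and capillary electrophoresis fluorescence. Gain- and loss-of-signal fitted against DMSO.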

[16] = ATG_SREBP_CIS: Attagene CIS-FACTORIAL HepG2 Assay for human Sterol Regulatory Element Binding (SREBP) (AID 2282962); conditions: HepG2 Attagene cis-factorial SREBP reporter, mRNA; actives raise or lower the signal
Procedure, shortened: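 Endogenous factor activity is measured in HepG2 through multiplexed reporter units under cis-element control. Following a 24 h incubation, reporter transcripts are reverse-transcribed, PCR-amplified and sized by capillary electrophoresis; activity is fitted in both directions relative to DMSO.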

[17] = target: Signal transducer and activator of transcription 3 (Homo sapiens) (UniProt P40763); test: ATG_STAT3_CIS: Attagene CIS-FACTORIAL HepG2 Assay for human Signal Transducer and Activator of Transcription 3 (STAT3) (AID 2282963); conditions: HepG2, Attagene cis-factorial STAT3 reporter transcription; actives raise or lower the signal
Sequence of Signal transducer and activator of transcription 3 (Homo sapiens) (P40763 whole entry, looked up): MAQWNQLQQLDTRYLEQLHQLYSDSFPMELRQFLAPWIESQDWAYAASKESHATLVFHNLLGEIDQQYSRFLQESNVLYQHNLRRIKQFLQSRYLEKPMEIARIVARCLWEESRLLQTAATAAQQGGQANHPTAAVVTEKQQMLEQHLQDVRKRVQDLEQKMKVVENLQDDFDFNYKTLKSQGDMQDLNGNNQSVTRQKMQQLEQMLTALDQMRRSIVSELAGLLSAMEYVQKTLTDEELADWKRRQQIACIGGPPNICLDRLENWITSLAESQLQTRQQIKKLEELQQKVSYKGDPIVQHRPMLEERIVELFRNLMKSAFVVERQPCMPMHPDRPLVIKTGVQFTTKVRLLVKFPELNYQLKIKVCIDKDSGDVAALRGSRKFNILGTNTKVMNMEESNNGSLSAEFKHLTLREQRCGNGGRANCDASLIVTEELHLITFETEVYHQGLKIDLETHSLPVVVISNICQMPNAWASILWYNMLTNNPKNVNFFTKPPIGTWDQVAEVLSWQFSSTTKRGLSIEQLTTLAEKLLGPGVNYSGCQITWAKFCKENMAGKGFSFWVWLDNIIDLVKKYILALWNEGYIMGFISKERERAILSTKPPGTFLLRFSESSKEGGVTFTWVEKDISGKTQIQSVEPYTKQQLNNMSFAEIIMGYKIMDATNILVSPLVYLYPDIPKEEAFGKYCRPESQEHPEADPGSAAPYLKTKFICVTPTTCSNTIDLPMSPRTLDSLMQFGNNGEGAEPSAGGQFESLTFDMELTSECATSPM
Procedure, shortened: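 HepG2, MRTU-transfected, 24 h dosing. RNA → RT → PCR → FAM label → HpaI → CE. Bidirectional fit vs DMSO.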

[18] = ATG_TA_CIS: Attagene CIS-FACTORIAL HepG2 Assay for human TA Basal Promoter (AID 2282964); conditions: HepG2 Attagene CIS-factorial TA basal promoter reporter; actives raise or lower the signal
Procedure, shortened: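 HepG2 cells transiently transfected with multiplexed cis-promoter reporter units, dosed 24 h. Reporter mRNA measured by RT-PCR, 6-FAM labelling, HpaI digestion and capillary electrophoresis; bidirectional fit versus DMSO baseline, serving as background control.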

Measured: AC50

C=CCc1cc(S(=O)(=O)c2ccc(O)c(CC=C)c2)ccc1O
active: [2] 51.1 µM | [8] 54.7 µM | [9] 47 µM | [11] 33.4 µM | [12] 2.77 µM | [13] 17.4 µM | [16] 9.26 µM | [18] 33.4 µM
inactive: all other assays above

S=P(N1CC1)(N1CC1)N1CC1
inactive: [1] | [2] | [3] | [4] | [5] | [6] | [7] | [8] | [9] | [10] | [11] | [13] | [14] | [15] | [16] | [17] | [18]
active: [12] 12.1 µM [middle of 4 runs] | [16] 157 µM

Cc1nccn1-c1ccc(Sc2cccc(C3(C(N)=O)CCOCC3)c2)cc1
active: [2] 1.01 µM | [3] 5.85 µM | [4] 7.26 µM | [9] 6.89 µM | [10] 3.41 µM | [13] 5.29 µM | [15] 2.31 µM | [16] 2.08 µM
inactive: all other assays above
